Assay outcomes: PubChem, National Center for Advancing Translational Sciences (NCATS)
HPGD block – qHTS Assay for Inhibitors of HPGD (15-Hydroxyprostaglandin Dehydrogenase) | 15-hydroxyprostaglandin dehydrogenase [NAD(+)] (Homo sapiens), P15428 | purified HPGD, NADH fluorescence kinetic, PGE2 substrate | Potency, µM, inactives show at the highest dose activity change, negative = inhibition, usual class: inhibitors | hit rate 4.3% among 150,000 | AID 894, 2007; further: potency means the concentration at half of the fitted maximal effect
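NADH formation kinetics: reaction with 30 uM PGE2 and 1 mM NAD+ (final), 20 nM enzyme, Tris-HCl pH 8 with Tween 20, after 15 min compound preincubation at room temperature. Fluorescence change, last versus first of five reads.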
IMPase cell inh – qHTS Assay for Identifying the Cell-Membrane Permeable IMPase Inhibitors | Inositol monophosphatase 1 (Rattus norvegicus), P97697 | CHO-M1 cells, IP1 accumulation, HTRF TR-FRET ratio | inhibition (IP1 accumulation), % at 46.1 µM | 120,000 tested, under 10 active | AID 901, 2007; active means well fitted curve in the direction sought with a large enough effect in the signal ratio, not every such curve was filed as active; inconclusive means small, poorly fitted or top-dose-only effect, or a change in a side signal; inactive means no such curve, though single readings can be large or run the other way; the % refers to the signal ratio;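 further: cells stimulated with carbachol in lithium chloride buffer; plate controls were DMSO basal wells for no effect and reference inhibitor wells for full effect; higher means more IMPase inhibition seen as more IP1 and lower FRET ratio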
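Elevated IP1 in lysates lowers TR-FRET signal (665/620 ratio and 620 channel reported). Cells were CHO-M1, given carbachol (50 uM as added) plus 50mM LiCl, pH 7.4, 30 min, 37C; compounds titrated up to 46 uM; AC50 by Hill equation.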
ALDH1A1 inh – qHTS Assay for Inhibitors of Aldehyde Dehydrogenase 1 (ALDH1A1) | Purified ALDH1A1, NADH fluorescence, propionaldehyde substrate | Aldehyde dehydrogenase 1A1 (Homo sapiens), P00352 | Potency, µM (titrated, usually from 75.3 µM), inactives show at the highest dose activity, negative = inhibition, most hits filed as inhibitors | hit rate 7.3% among 220,000;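 further: potency means the concentration at half of the fitted maximal effect; plate controls were no enzyme wells and a reference inhibitor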
Target sequence (P00352 whole entry, looked up): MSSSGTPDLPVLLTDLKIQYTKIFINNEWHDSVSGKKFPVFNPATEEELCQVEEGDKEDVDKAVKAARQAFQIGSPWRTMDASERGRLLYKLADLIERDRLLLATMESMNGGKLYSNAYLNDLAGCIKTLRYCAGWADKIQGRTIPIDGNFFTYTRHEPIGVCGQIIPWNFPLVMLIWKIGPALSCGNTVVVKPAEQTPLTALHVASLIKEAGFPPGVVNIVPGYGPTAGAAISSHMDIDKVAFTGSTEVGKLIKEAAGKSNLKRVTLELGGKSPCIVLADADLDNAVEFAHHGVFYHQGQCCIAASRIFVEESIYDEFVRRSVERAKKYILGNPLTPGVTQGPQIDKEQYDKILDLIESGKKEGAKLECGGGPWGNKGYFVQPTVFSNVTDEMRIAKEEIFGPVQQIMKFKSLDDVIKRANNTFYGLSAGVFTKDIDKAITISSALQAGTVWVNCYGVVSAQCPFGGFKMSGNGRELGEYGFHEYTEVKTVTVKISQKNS
Starred values were filed as active, the others as inactive; ? = inconclusive; . = no result given; [ ] = another dose, or the depositor's remark. This is a sample that favours compounds with a hit; in the whole collection about 9% have one here. Unless noted, the call rests on the fitted dose curve; in most records, active means well fitted inhibition curve with a large enough effect (not every such curve was filed as active); inconclusive means small, poorly fitted or top-dose-only effect, or another doubt; inactive means no such curve, though single readings can be large or run the other way. Unless noted, on the % scale 0 is the no-effect control and ±100 the full control effect.

SMILES | HPGD block | IMPase cell inh | ALDH1A1 inh
COc1ccc(/C=C/C(=O)c2ccc(Cl)s2)cc1O | ? | -0.6 | ?
CCCc1noc2c1C(c1cc(Br)ccc1F)C(C#N)=C(N)N2 (stereo unspecified) | . | . | 11.2µM*
CCN1CC2CCCC3(C1)C(=O)NC1(CCCCC1)N=C23 (stereo unspecified) | -9.8% | -3.3 | 31.6µM*
CCCC(=O)NC(=S)N1CCN(c2ccc([N+](=O)[O-])cc2)CC1 | -15.8% | . | ?
CCOC(=O)c1c(NC(=O)c2ccc(C)cc2)sc2c1CC(C)(C)OC2 | ? | 4.2 | ?
O=C(NNC(=O)c1cccc(Br)c1)Nc1ccc(Cl)cc1 | . | . | 1.6%
CCc1cc2c(N3CCN(c4ccccc4)CC3)ncnc2s1 | -24.3% | 16.8 | -7.6%
CCOC(=O)c1c(NC(=O)CN2CCOCC2)sc2c1CC(C)(C)OC2 | -15.9% | 0.1 | 14.1µM*
COc1cccc(C(=O)N2CCN(C(=O)c3cccc(F)c3)CC2)c1 | -1.2% | 6.9 | ?
Cc1cc(C)c(S(=O)(=O)NCc2ccncc2)c(C)c1 | -5.8% | 9.2 | 5.9%
COc1ccccc1CNC(=O)c1ccc(OCC2CCCO2)cc1 (stereo unspecified) | -12.3% | 10.3 | 1.2%
CCOC(=O)c1c(NC(=O)CCC(=O)N2CCOCC2)sc2c1CC(C)(C)OC2 | -7.6% | 5.3 | ?
Nc1n[nH]c(CO)n1 | . | . | 5.8%
O=C(O)CN(CC(=O)O)CC(=O)O | -9.3% | . | -2.0%
CCc1nnc(NC(=O)COc2ccccc2[N+](=O)[O-])s1 | . | . | -7.5%
COc1ccccc1C(=O)Nc1ccc(-c2nc3cc(C)cc(C)c3o2)cc1 | . | -7.7 | .
COC(=O)N1CCC2(CC1)CN(C(=O)Nc1ccccc1)C2 | -13.3% | . | -3.3%
O=C(O)C1C2C=CC(C2)C1C(=O)Nc1ccc(C(=O)N2CCCCC2)c(Cl)c1 (stereo unspecified) | 0.447µM* | -13.1 | -6.0%
COc1ccc(-c2nnc3sc(COc4ccccc4)nn23)cc1 | -17.5% | 3.1 | -5.6%
Cc1cccn2c(=O)c(C=O)c(N3CC(C)OC(C)C3)nc12 (stereo unspecified) | . | . | -1.7%
COc1ccc(OC)c(C2Nc3c(C)cc(C)cc3-c3cc(C)nn32)c1 (stereo unspecified) | . | -10.0 | .
N#Cc1c(-c2ccc(F)cc2)cc(-c2ccccc2)nc1SCC(=O)NCC(=O)O | . | . | 8.91µM*
O=C(NCCc1ccccc1)C(=O)NCC(c1ccco1)N1CCOCC1 (stereo unspecified) | . | . | 4.2%
CC(C)N1CCN(Cc2ccoc2)CC1CCO (stereo unspecified) | . | . | -0.9%
COc1cccc(C(=O)CN2CCN(S(=O)(=O)c3cccc([N+](=O)[O-])c3)CC2)c1 | -10.3% | 0.6 | 17.8µM*
SMILES | HPGD block | IMPase cell inh | ALDH1A1 inh
COc1ccccc1N1CCN(C(=O)/C=C/c2cccc([N+](=O)[O-])c2)CC1 | . | . | 14.1µM*
Cc1cc(-c2nnc(SCC(=O)Nc3ccccc3C(F)(F)F)o2)c(C)n1-c1ccccc1 | -15.4% | -4.5 | 11.2µM*
CCOC(=O)c1c(NC(=S)Nc2cc([N+](=O)[O-])ccc2OC)sc2c1CCCCC2 | -26.6% | -7.9 | ?
COCCNC(=O)c1onc(CSc2ccc(C(C)C)cc2)c1C(=O)O | 15.8µM* | 13.3 | 0.4%
COc1ccccc1NC(=O)N1CCc2[nH]c3ccc(Cl)cc3c2C1 | -10.8% | 0.8 | 13.6%
CCOc1ncccc1C(=O)Nc1nnc(C(CC)CC)s1 | . | . | 4.47µM*
O=C(c1cc2nc(-c3cccs3)cc(C(F)(F)F)n2n1)N1CCCc2ccccc21 | 14.1µM* | 1.1 | -12.8%
CCc1ccc(NC(=O)CN(c2cccc(C)c2)S(C)(=O)=O)cc1 | -2.3% | 5.6 | 8.5%
C[C@@H]1C(=O)N(C)C(=O)c2nc[nH]c21 | . | -0.7 | .
Cc1nc(NC(=O)c2ccccc2)sc1-c1csc(Nc2ccc(Cl)cc2)n1 | -22.7% | 2.5 | ?
CSc1nc2c(c(=O)[nH]1)C(c1ccncc1)C(C(=O)OC(C)C)=C(C)N2 (stereo unspecified) | -7.2% | -1.2 | 5.5%
COc1ccc(/C=N/NC(N)=S)cc1OC(=O)c1ccccc1 | 25.1µM* | 5.4 | -7.6%
C=CCNc1cc(N2CCCC2)ccc1[N+](=O)[O-] | . | . | -6.4%
COc1ccc(S(=O)(=O)N(CC(=O)Nc2cc(C)cc(C)c2)c2ccc(Cl)cc2)cc1 | . | 5.8 | .
COc1ccc2cc(CN(CCCN3CCOCC3)Cc3nnnn3C3CCCCC3)c(=O)[nH]c2c1 | -2.9% | 0.1 | 12.6µM*
CC(C)CNC(=O)CCCc1ccccc1 | 14.1µM* | 4.4 | -4.6%
COc1ccccc1C(CCNS(=O)(=O)c1ccc(C)cc1)c1ccco1 (stereo unspecified) | -18.2% | 4.6 | ?
COc1cccc(C=Nc2cccc3c(=O)[nH][nH]c(=O)c23)c1O | . | . | -10.2%
COc1ccc(NS(=O)(=O)c2ccc(N/N=C(\C)c3ccncc3)c([N+](=O)[O-])c2)cc1 | 6.31µM* | . | 1.4%
O=C(CSc1nnc(-c2ccncc2)n1-c1ccc(F)cc1)NNC(=O)c1cccc(O)c1 | -13.7% | 6.8 | 1.9%
CC(C)Cn1c(N)c(C(=O)COC(=O)C2=COCCO2)c(=O)n(C)c1=O | -14.7% | -12.5 | -1.2%
O=C(CCN1CCN(c2ccccc2)CC1)N/N=C/c1ccccc1OC(F)F | . | . | -6.5%
CCOCCCNC(=O)c1ccc2c(=O)n(CCCOCC)c(=S)[nH]c2c1 | . | . | -12.5%
CC1Cn2c(COc3ccccc3)nnc2S1 (stereo unspecified) | -10.2% | -11.4 | 7.8%
CCOc1cc(C(=O)NC(=S)Nn2cnnc2)cc(OCC)c1OCC | . | . | 11.2µM*
SMILES | HPGD block | IMPase cell inh | ALDH1A1 inh
Fc1cccc(NC(=S)NNc2c3ccccc3nc3ccccc23)c1 | . | . | 3.16µM*
CCN(c1ccc(NC(=O)COC(=O)/C=C/c2cccs2)cc1)C(C)C | . | . | 0.126µM*
CC1(C)Cc2nc3oc4c(NCc5ccccc5)ncnc4c3cc2CO1 | ? | -15.2 | ?
Cn1c(=O)n(C)c2cc(N3CCCCC3)c(NC(=O)Nc3ccc(Br)cc3)cc21 | . | -0.7 | .
Clc1cccc(CN2CCN(c3nc4nonc4nc3NC3CC3)CC2)c1 | . | . | -15.1%
CCOc1ccc(NC(=O)C2CCC(CNc3c(N4CCC(C)CC4)c(=O)c3=O)CC2)cc1 (stereo unspecified) | . | . | 6.8%
O=C(CN1C(=O)S/C(=C/c2ccc(N3CCOCC3)cc2)C1=O)N1CCOCC1 | -11.1% | . | ?
Cc1ccc(C2NC(=O)NC3=C2CCc2ccccc23)cc1 (stereo unspecified) | ? | 5.9 | ?
COC(=O)c1ccc2c(=O)n(Cc3ccco3)c(SCC(=O)Nc3cc(C)on3)nc2c1 | . | . | 7.7%
CCCCCC(=O)NNC(=O)c1ccc(-c2ccccc2)cc1 | -12.3% | 14.2 | 7.8%
